Sampled rows, rich in hits. Any-hit rate of the full collection: about 6.9%.
PLK1 PBD block: qHTS for Inhibitors of PLK1-PDB (polo-like kinase 1 - polo-box domain): Primary Screen; Plk1 PBD binding of FITC phosphopeptide, fluorescence polarization; Potency, µM, usual class: inhibitors; 360,000 compounds, 2.8% hits; AID 720504, 2013; also: series mostly up to about 57 µM; nearly all actives have a fitted effect of over 65% in size
L3MBTL1 inh: qHTS Assay for the Inhibitors of L3MBTL1. AlphaScreen L3MBTL1–H3K9me1 peptide binding. Potency, µM (series often up to 57.1 µM), most hits filed as inhibitors. 230,000 compounds, 0.66% hits; also: nearly all actives have a fitted effect of over 60% in size
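Read-out is AlphaScreen signal from streptavidin donor and nickel chelate acceptor beads (10 ug/mL final each) bridging L3MBTL1 (50 nM) and biotinylated K9-monomethylated H3(1-15) peptide (75 nM), after 30 min compound exposure at room temperature.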
JMJD2A Tudor inh: qHTS Assay for Inhibitors of JMJD2A-Tudor Domain. Lysine-specific demethylase 4A (Homo sapiens), O75164. AlphaScreen JMJD2A-Tudor / H3K4me3 peptide binding. Potency, µM (series often up to 114 µM), hits mostly inhibitors. 390,000 compounds, 4.4% hits. AID 504339, 2011; also: nearly all actives have a fitted effect of over 50% in size
VDR inhibitor: Inhibitors of the vitamin D receptor (VDR): qHTS; Vitamin D3 receptor (Homo sapiens), P11473; VDR-SRC2-3 peptide fluorescence polarization, 2 h; 400,000 compounds, 0.93% hits; Potency, µM, actives largely listed as inhibitors
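The screen uses fluorescence polarization to detect compounds that interfere with recruitment of the SRC2-3 coactivator peptide to VDR; plates are read after 2 h at room temperature.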
HP1b chromo inh: HTS for Inhibitors of HP1-beta Chromodomain Interactions with Methylated Histone Tails; AlphaScreen HP1-beta / biotin-H3K9me3 peptide binding; 390,000 compounds, 0.56% hits; Chromobox protein homolog 1 (Homo sapiens), P83916; Potency, µM (highest dose often 114 µM), actives largely listed as inhibitors; AID 540317, 2011; also: nearly all actives have a fitted effect of over 70% in size
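HP1-beta protein (50 nM final) preincubated 30 min at room temperature with biotinylated H3(1-18)K9me3 peptide (50 nM) in PBS pH 7.4, 0.01% Tween-20, then compound added for 30 min. AlphaScreen streptavidin donor/nickel chelate acceptor beads (10 ug/mL final), 30 min dark, luminescence read.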
BAZ2B inh: qHTS Assay for Inhibitors of BAZ2B. Bromodomain adjacent to zinc finger domain protein 2B (Homo sapiens), Q9UIF8. AlphaScreen BAZ2B-H3K14Ac peptide displacement. Potency, µM (series often up to 114 µM), actives largely listed as inhibitors. 360,000 compounds, 4.4% hits; also: nearly all actives have a fitted effect of over 60% in size
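AlphaScreen displacement: compounds (up to 110uM) incubated 30 min at room temperature with a preformed 50 nM BAZ2B/50 nM biotinylated H3K14Ac peptide complex in PBS pH 7.4 with Tween-20. Donor and acceptor beads at 10 ug/mL final added, 20 min light-protected before reading.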
Hits are given with their value; . = inactive; ? = inconclusive; / = no result given. Calls follow the shape of the dose curve; as a rule, active = well fitted curve in the direction sought with a large enough effect; inconclusive = small, poorly fitted or top-dose-only effect, or another doubt; inactive = no such curve, though single readings can be large; an effect the other way counts as inactive or inconclusive.

SMILES	PLK1 PBD block	L3MBTL1 inh	JMJD2A Tudor inh	VDR inhibitor	HP1b chromo inh	BAZ2B inh
CCOc1ccc(-n2c(C)c(C(=O)OC)c3cc(O)ccc32)cc1	.	/	.	.	.	?
CC1(C(=O)NS(=O)(=O)C2CC2)CCCN(C(=O)/C=C/c2ccccc2)C1 (stereo not drawn)	.	/	/	/	/	/
CC1CC(C(F)(F)C(F)(F)F)n2nc(C(=O)O)cc2N1 (stereo not drawn)	.	.	.	.	.	?
CN1CCc2c(sc3ncn4nc(-c5ccccc5O)nc4c23)C1	/	/	/	/	/	.
COc1cc(/C=C2\SC(=Nc3ccccc3)N(CCc3c[nH]c4ccccc34)C2=O)ccc1OC(C)C(=O)O (stereo not drawn)	?	.	56µM	?	?	45µM
CC(CCc1ccccc1)N1CCN(Cc2ccccc2)CC1 (stereo not drawn)	.	.	2.2µM	.	45µM	50µM
Nc1nn(-c2ccccc2)c(N)c1N=Nc1cccc(F)c1	.	.	35µM	?	?	35µM
COc1ccc(C(=O)NNC(=S)NC(=O)c2cccc([N+](=O)[O-])c2)cc1	.	/	.	.	.	/
O=C(CSCc1cccc(Cl)c1)Nc1ccccc1-c1ccccc1	.	.	.	.	.	.
Cc1nnc(N2C(=O)C(O)=C(C(=O)c3ccco3)C2c2ccc(C(C)(C)C)cc2)s1 (stereo not drawn)	?	.	.	.	.	.
Cc1ccc(S(=O)(=O)N2CCN(CCC#N)CC2)cc1	.	?	3.5µM	.	45µM	20µM
O=[N+]([O-])c1cccc(-c2ccc(C(=S)N3CCN(c4ccccc4)CC3)o2)c1	11.9µM	.	?	?	?	?
CC(=O)Nc1ccc(S(=O)(=O)NNC(=O)c2ccc3c(c2)OCO3)cc1	.	/	11.2µM	.	.	.
COc1ccccc1Cn1c(=S)[nH]c2cc(C(=O)N3CCCC(C)C3)ccc2c1=O (stereo not drawn)	.	/	/	/	/	/
Cc1ccc(/C=C/c2onc(C)c2S(=O)(=O)N2CCC(C(=O)N3CCN(c4cc(C)ccc4C)CC3)CC2)cc1	/	/	.	.	.	.
COc1ccc(OC)c(NC(=O)Cn2ccn(-c3ccc(F)cc3)c(=O)c2=O)c1	/	/	.	.	.	.
CCOc1cc(/C=N/NC(=O)c2ccc(-c3csc(Nc4ccc(C)cc4)n3)cc2)ccc1OCC(=O)O	?	.	?	.	.	25µM
COc1ccc(OCCOCCOc2ccc(C)cc2[N+](=O)[O-])cc1	.	.	.	?	.	.
COc1ccc(C(=O)Nc2nc3n(n2)C(c2ccccc2)C=C(c2ccccc2)N3)cc1 (stereo not drawn)	/	/	79.4µM	.	.	22.4µM
COc1ccc(S(=O)(=O)N2CCCC(C(=O)NCCC(C)C)C2)cc1 (stereo not drawn)	23.8µM	.	?	.	.	.
CCc1cccc(C)c1NC(=O)CCn1c(=O)c2cccn2c2ccccc21	/	/	.	.	.	.
Cc1onc(-c2ccccc2Cl)c1C(=O)NC(=S)NCC(=O)c1ccccc1	.	.	.	.	.	.
COc1ccccc1Nc1c2c(nc3ccc(NC(=O)/C=C/c4cccc(OC)c4OC)cc13)CCCC2	/	/	?	.	.	?
CCc1cccc(CC)c1NC(=S)N(CCN(C)C)C(C)c1cccnc1 (stereo not drawn)	.	/	.	.	.	.
O=C(N/N=C/c1ccco1)c1ccccn1	.	.	?	.	.	56µM
Oc1ccc(N=Cc2ccc(-c3cccs3)s2)cc1	.	?	35µM	79µM	?	?
CCCC(C)C(=O)Nc1cc(S(=O)(=O)N2CCCCC2)ccc1N1CCOCC1 (stereo not drawn)	.	.	.	.	.	.
Cc1nc(NC(=O)c2cc3ccccc3o2)sc1C	.	/	.	.	.	56.2µM
COc1ccc(OC)c(NC(=O)CCCOc2cc(=O)n(C)c3ccccc23)c1	/	/	.	.	.	?
Cc1ccccc1NC(=O)CSc1nn2c(=O)c(C)nnc2s1	.	.	89µM	.	.	?

Source: PubChem
